Results taken from PubChem BioAssay AID1845227 (National Center for Advancing Translational Sciences (NCATS), 2023).
Records with an inconclusive call do not appear. Where a call stands in place of a potency, no number is given. Active and inactive are the calls of the source. Calls follow the shape of the dose curve; as a rule, active = well fitted inhibition curve with a large enough effect; inconclusive = small, poorly fitted or top-dose-only effect; inactive = no such curve, though single readings can be large or run the other way.
Potency is read from the fitted curve at half-maximal effect.

Each compound was assayed against Luciferin 4-monooxygenase (Photinus pyralis) (UniProt P08659) (assay: Confirmatory firefly luciferase (FLuc) qHTS assay for identification of artifact compounds). Details: purified FLuc enzyme, luminescence, 5 min; series mostly up to 38.9 µM.
Summary of the method: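 Compounds mixed 15 min with 10 uM luciferin/10 uM ATP, then 10 nM firefly luciferase added for 5 min at pH 7.6. Luminescence percent inhibition, scaled to no-enzyme and DMSO controls, fitted to Hill equation.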
For `CC(C)(C)OC(=O)N1CCC[C@H]1C(=O)N1CCC(C(=O)N[C@H](Cc2ccccc2)C(=O)NCc2ccc(F)cc2)CC1`, the Potency was “inactive”.
`CCOc1ccc(OCC(=O)NCCS(=O)(=O)N2CCN(c3cccc(Cl)c3)CC2)cc1` was tested, and the Potency was “inactive”.
In the case of `COc1cc(Br)c(/C=C(\C#N)c2nc3ccccc3[nH]2)cc1OC`, the Potency is reported as “inactive”.
With `CNc1oc(-c2ccc3cnccc3c2)nc1C#N` the Potency was “inactive”.
With `COc1ccc(CNC(=O)c2ccc(NC(=O)N3CCCCc4ccccc43)cc2)cc1` the Potency was “inactive”.
In the case of `Cc1cc(C)n2ncc(C(=O)Nc3ccc(-c4cn[nH]c4)cc3)c2n1`, the Potency is reported as “inactive”.
`COc1ccc(C(=O)Nc2noc3ccccc23)cc1` was tested, and the Potency was 864 nM (active).
For `COc1ccc(-c2noc(N3CCC(C(=O)N4CCN(c5cccc(C)c5C)CC4)CC3)n2)cc1`, the Potency was “inactive”.
`COc1cccc(NC(=O)CSc2nc3cc(OC)c(OC)cc3c3nc(-c4ccccc4)nn23)c1` was tested, and the Potency was “inactive”.
In the case of `NC(=O)c1ccc(-c2noc(-c3cccc(Cl)c3)n2)cc1`, the Potency is reported as “inactive”.
`CNCc1nc(-c2ccc[nH]2)c2cc(Cl)ccc2n1` was tested, and the Potency was “inactive”.
In the case of `CCCc1cc(=O)[nH]c(Nc2cc(C)ccc2OC)n1`, the Potency is reported as “inactive”.
For `O=C(NCCS(=O)(=O)N1CCN(c2ccc(F)cc2)CC1)C1CC(=O)N(c2ccc(F)cc2)C1` (stereo not given), the Potency was “inactive”.
For `O=c1cc(-c2ccc(O)cc2)oc2cc(O[C@@H]3O[C@H](CO)[C@H](O)[C@H](O)[C@H]3O)cc(O)c12`, the Potency was “inactive”.
In the case of `CCc1ccccc1NC(=O)c1nc(-c2ccncc2)no1`, the Potency is reported as “inactive”.
For `COc1ccc(NC(=O)Cn2c(=O)n(CCc3ccccc3)c(=O)c3c4c(sc32)CCCC4)cc1`, the Potency was “inactive”.
With `CCCCN(CCCNC(=O)c1cc(Nc2ccc(OC)c(OC)c2)nc2ccccc12)Cc1ccccc1` the Potency was “inactive”.
With `O=C(C1CCC(CNS(=O)(=O)c2cccc3cccnc23)CC1)N1CCCCC1` (stereo not given) the Potency was “inactive”.
With `CC(C)Nc1ccc(-c2nc(-c3ccccn3)no2)cc1[N+](=O)[O-]` the Potency was 3440 nM (active).
For `Cc1nnc(NC(=O)c2nc(S(=O)(=O)Cc3ccccc3)ncc2Cl)s1`, the Potency was “inactive”.
`O=S(=O)(Nc1cccc2cccnc12)c1ccccc1` was tested, and the Potency was “inactive”.
With `COc1ccc2cc3cc(C(=O)N4CCN(c5ccccc5F)CC4)oc3nc2c1` the Potency was “inactive”.
With `O=C(Cc1ccccc1)Nc1ccc2oc(-c3cccnc3)nc2c1` the Potency was “inactive”.
With `O=C(Nc1cc(-c2ccc(Cl)cc2)no1)c1ccc(F)cc1` the Potency was “inactive”.
In the case of `CC(=O)c1ccc(NS(=O)(=O)c2ccc(-c3cc(C)no3)s2)cc1`, the Potency is reported as “inactive”.
With `COc1ccc(C2C(C(=O)Nc3ccccc3)=C(C)Nc3c(C(=O)Nc4ccccc4)cnn32)cc1` (stereo not given) the Potency was “inactive”.
With `COC(=O)c1scc(-c2ccc(C)cc2)c1S(=O)(=O)N1CCN(c2ccc(C(C)=O)cc2)CC1` the Potency was “inactive”.
For `Cc1ccc(OC(C)C(=O)NCC2(N3CCOCC3)CCCCC2)cc1C` (stereo not given), the Potency was “inactive”.
For `C=CCNc1nnc(-c2cccc3ccccc23)o1`, the Potency was “inactive”.
`CCCc1nn2cc(-c3ccc(C)c(C)c3)nc2s1` was tested, and the Potency was 770 nM (active).
In the case of `C[C@@H]1CC2(OC3C[C@@]4(C)C5=CC[C@H]6C(C)(C)C(O[C@@H]7OC[C@@H](O)[C@H](O)[C@H]7O)CC[C@@]67C[C@@]57CC[C@]4(C)C31)OC(O)C1(C)OC21` (stereo not given in full), the Potency is reported as “inactive”.
`CCOc1ccc2c(c1)C(C)=CC(C)(C)N2` was tested, and the Potency was “inactive”.
For `COc1ccc(C(=O)Nc2ccc3oc(-c4cccnc4)nc3c2)cc1`, the Potency was “inactive”.
With `O=c1oc2ccc(Br)cc2cc1-c1csc(-c2ccc(Cl)cc2)n1` the Potency was “inactive”.
In the case of `Cn1c(=O)[nH]c2cc(-c3noc(-c4cccc(Cl)c4)n3)ccc21`, the Potency is reported as “inactive”.
